As a reminder, the Inhibition is the change of the read-out against control, counted positive when it falls. A high value points to a response far below the control.

One assay concerns Plasmodium falciparum. Briefly: GSK_TCMDC: Inhibition of Plasmodium falciparum Dd2 in whole red blood cells, using parasite LDH activity as an index of growth. Test compounds present at 2uM. In kind it is functional.
The compound `COc1cccc(C2=CC(c3ccccc3)n3ncc(C(=O)Nc4ccc(Cl)cc4)c3N2)c1` (centres undefined) showed an Inhibition of 28%.
In turn, `CC(C)N1CCC(NC(=O)N2CCCN(c3ncnc4cc(-c5ccccc5)sc34)CC2)CC1.O=C(O)C(F)(F)F` showed an Inhibition of 11%.
Still for that read-out and setting: the result for `C[C@@]12C[C@@H](Nc3nc(NCCc4ccc(O)cc4)nc(N4CCNCC4)n3)C[C@@H](C1)c1cccc(Cl)c1O2.O=C(O)C(F)(F)F` reads 47%; that for `CC[C@@H]([C@@H](CC(C)C)C(=O)N[C@@H](CCCCNC(=O)OCc1ccccc1)C(=O)Nc1ccccn1)N(O)C=O`, 99%.

In a further assay the test system is HepG2. Briefly: GSK_TCMDC: Percent inhibition of human HepG2 cell line. Test compounds present at 10uM. In kind it is functional.
In the case of `NC1CCN(CCNCc2cccc(-c3ccc(-c4nc5cc(F)ccc5[nH]4)cc3)c2)C1.O=C(O)C(F)(F)F` (centres undefined), the Inhibition is 8%.
As for `O=C(/C=C/c1ccc(Cl)c(Cl)c1)NCCCCCN1CCC(NC(=O)NCCc2ccccc2)CC1`, the Inhibition came out at 23%.
In turn, `Cc1nc(N)nc(N)c1OCc1ccc(Cl)c(Cl)c1.Cl` came in with an Inhibition of 14%.
Still for that read-out and setting: the result for `CN1CCN(c2ccc(Nc3ncc(Cl)c(Nc4cccnc4C(N)=O)n3)cc2)CC1.Cl` reads 99%; that for `O=C(/C=C/C=C/c1ccccc1)NCCCCCN1CCC(c2c[nH]c3ccccc23)CC1`, 28%; that for `O=S(=O)(Nc1cccc(CCN2CCC(N3CCCCC3)CC2)c1)c1ccc(-c2ccccc2)cc1`, 76%.
The same measure, in the same setting: the result for `COc1cc2c(cc1C(F)(F)F)N(C(=O)Nc1cc(OC(F)(F)F)cc(-c3cccnc3)c1)CC2` reads 55%; that for `CC(=O)c1ccc(Nc2c(C(N)=O)cnc3cc(-c4c(C)noc4C)ccc23)cc1`, 0%; that for `O=C(Nc1ccc2c(c1)CCN2C1CCN(Cc2cccc3cc[nH]c23)C1)c1ccco1` (centres undefined), 0%.
On the same count and under the same terms, the result for `O=C(Nc1ccc(Cl)c(Cl)c1)N[C@H]1CCN(CCCCCNC(=O)C2CC2c2ccc(Cl)c(Cl)c2)C1` (some centres undefined) reads 42%; that for `O=C(Nc1ccc(C(F)(F)F)cc1)NC1CCN(c2ccnc3ccccc23)CC1.O=C(O)C(F)(F)F`, 46%.
In the case of `Oc1ccccc1CN1CCC2(CCCN(Cc3ccccc3F)C2)C1` (centres undefined), the Inhibition came to 13%.
Still for that read-out and setting: the result for `NC(=O)c1cccc(CN2Cc3ccccc3OC3(CCN(Cc4c[nH]c5cnccc45)CC3)C2)c1.O=C(O)C(F)(F)F` reads 9%; that for `NC(=O)c1cccc(C(=O)Nc2cccc(-c3ccc(-c4nc5cc(C(F)(F)F)ccc5[nH]4)cc3)c2)c1`, 83%.
Still for that read-out and setting: the result for `Nc1c(-c2ccc(C(=O)NCCNCc3ccccc3)cc2)cnn1-c1ccc(C(F)(F)F)cc1.O=C(O)C(F)(F)F` reads 23%.
Still for that read-out and setting: the result for `CCN(C(=O)NC)C1c2cc(C#N)ccc2OC(C)(C)C1O` (centres undefined) reads 3%.
The compound `O=C(Nc1ccc(Cl)c(Cl)c1)Nc1ccc2c(c1)CCNCC2.O=C(O)C(F)(F)F` returned an Inhibition of 13%.
Still for that read-out and setting: the result for `CC(C)C[C@H](NC(=O)c1ccc(OCCN2CCOCC2)cc1)C(=O)NC(/C=N/N1CCCC1=O)C(C)C` (some centres undefined) reads 3%; that for `CC[C@H](NC(=O)c1ccc(NC(=O)OC(C)(C)C)cc1)C(=O)N[C@@H](CO)C(=O)NCCCCc1ccccc1`, 0%.
In turn, `COc1ccc2nccc(NCC3(O)CCC(NCc4cc5c(cn4)OCCO5)CC3)c2n1.Cl` (centres undefined) came in with an Inhibition of 15%.
On the same count and under the same terms, the result for `Oc1cccc2ccc(Nc3ccccn3)nc12` reads 72%.
On the same count and under the same terms, the result for `COc1ccc(C(=O)Cn2nc(-c3ccc(Cl)cc3)ccc2=O)c(OC)c1` reads 0%; that for `CN1CCC(C(=O)Nc2cccc(-c3ccc(-c4nc5cc(C(F)(F)F)ccc5[nH]4)s3)c2)CC1`, 29%; that for `Cc1nc(-c2nc(NCc3ccc4c(c3)OCO4)ncc2-c2ccsc2)sc1C`, 7%.
The same measure, in the same setting: the result for `COc1cc2nc(N3CCC(CNC(=O)c4cc5ccccc5s4)CC3)nc(N)c2cc1OC` reads 8%.
As to `Cc1ccc(C)c(Cn2ccc3nc(N)nc(N)c32)c1`, the Inhibition is given as 65%.
On the same count and under the same terms, the result for `Fc1ccc2[nH]c(-c3ccc(-c4ccc(CN5CCN(CCN6CCOCC6)CC5)cc4)cc3)nc2c1.O=C(O)C(F)(F)F` reads 38%; that for `Cc1c(CNCCCNc2cc(=O)c3ccccc3[nH]2)sc(C(F)=C(F)F)c1Br.Cl`, 7%.
The same measure, in the same setting: the result for `Cn1nccc1C(=O)NCCNCc1cccc(-c2csc(-c3nc4ccccc4[nH]3)c2)c1.O=C(O)C(F)(F)F` reads 30%; that for `CC(C)(CNCc1cccc(Oc2ccccc2)c1)c1nc(-c2ccnc(N)n2)c(-c2ccc(Cl)c(O)c2)[nH]1.Cl`, 28%.
Still for that read-out and setting: the result for `CC(C)N1CCC(N(Cc2ccc(-c3ccc(C(F)(F)F)cc3)cc2)C(=O)Cn2c(SCc3cccc(F)c3F)cc(=O)c3c2CCC3)CC1.O=C(O)C(O)C(O)C(=O)O` reads 44%; that for `Cc1ncc([N+](=O)[O-])n1CCOC(=O)NC(NCC1COc2ccccc2O1)C(Cl)(Cl)Cl` (centres undefined), 0%; that for `CSC1=NC(C)(C)CC2(CC(c3cccc(C)c3)c3cc(Cl)c(O)cc3O2)N1` (centres undefined), 0%.
`O=C(Nc1cccc(CN2CCCN(Cc3ccc(F)cc3)CC2)c1)c1ccc(Cl)c(Cl)c1.O=C(O)C(F)(F)F` returned an Inhibition of 27%.
On to `C=CCN(C(=O)c1ccc(Cl)c([N+](=O)[O-])c1)c1nc(-c2ccccc2)cs1`, for which the Inhibition came to 0%.
Take `COc1cc(Cc2cnc(N)nc2N)ccc1OCC(=O)Nc1ccc(C)cc1`: the Inhibition worked out at 10%.
The same measure, in the same setting: the result for `COc1cccc(C2=CC(c3ccccc3)n3ncc(C(=O)Nc4ccc(Cl)cc4)c3N2)c1` (centres undefined) reads 7%.
Still for that read-out and setting: the result for `CC(C)N1CCC(NC(=O)N2CCCN(c3ncnc4cc(-c5ccccc5)sc34)CC2)CC1.O=C(O)C(F)(F)F` reads 31%; that for `C[C@@]12C[C@@H](Nc3nc(NCCc4ccc(O)cc4)nc(N4CCNCC4)n3)C[C@@H](C1)c1cccc(Cl)c1O2.O=C(O)C(F)(F)F`, 92%.
`CC[C@@H]([C@@H](CC(C)C)C(=O)N[C@@H](CCCCNC(=O)OCc1ccccc1)C(=O)Nc1ccccn1)N(O)C=O` displayed an Inhibition of 0%.

(Values after ChEMBL document CHEMBL1157539, “Thousands of chemical starting points for antimalarial lead identification” (Nature, 2010).)
